The source of these data is PubChem BioAssay (Tox21).

Structures are written as SMILES. Values joined by “and” are separate entries in the source; they are usually repeats but may differ in a detail not shown here. Identical values can stand only once. Results filed as inconclusive are left out. A structure can be active in one record and inactive in another. Active and inactive are the calls of the source. Unless noted, the call rests on the fitted dose curve; in most records, active means well fitted curve in the direction sought with a large enough effect in the repeat runs; inconclusive means weak or mixed curves; inactive means no such curve, though single readings can be large; an effect the other way counts as inactive or inconclusive.

Assay [1] in a line: qHTS assay to identify aromatase inhibitors - cell viability counter screen (AID 743084).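 Further: cells stimulated with testosterone during compound exposure; nearly all actives have a fitted effect of over 55% in size.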 Further: potency means the concentration at half of the fitted maximal effect.
Assay [2] deals with Aryl hydrocarbon receptor (Homo sapiens) (UniProt P35869). In words: qHTS assay to identify small molecule that activate the aryl hydrocarbon receptor (AhR) signaling pathway (AID 743085). Further: nearly all actives have a fitted effect of over 15% in size. Further: potency means the concentration at half of the fitted maximal effect.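 On activation: HG2L7.5c1 human HepG2 liver cells with stably integrated DRE-driven firefly reporter; series mostly up to about 70 µM.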 Put shortly: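 Luminescence read-out: ONE-Glo reagent, 30 min at room temperature, in HG2L7.5c1 HepG2 reporter cells treated 24 h at 37C. Viability was measured beforehand by CellTiter-Fluor fluorescence after 30 min at 37C.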
Sequence of Aryl hydrocarbon receptor (Homo sapiens) (P35869 whole entry, looked up): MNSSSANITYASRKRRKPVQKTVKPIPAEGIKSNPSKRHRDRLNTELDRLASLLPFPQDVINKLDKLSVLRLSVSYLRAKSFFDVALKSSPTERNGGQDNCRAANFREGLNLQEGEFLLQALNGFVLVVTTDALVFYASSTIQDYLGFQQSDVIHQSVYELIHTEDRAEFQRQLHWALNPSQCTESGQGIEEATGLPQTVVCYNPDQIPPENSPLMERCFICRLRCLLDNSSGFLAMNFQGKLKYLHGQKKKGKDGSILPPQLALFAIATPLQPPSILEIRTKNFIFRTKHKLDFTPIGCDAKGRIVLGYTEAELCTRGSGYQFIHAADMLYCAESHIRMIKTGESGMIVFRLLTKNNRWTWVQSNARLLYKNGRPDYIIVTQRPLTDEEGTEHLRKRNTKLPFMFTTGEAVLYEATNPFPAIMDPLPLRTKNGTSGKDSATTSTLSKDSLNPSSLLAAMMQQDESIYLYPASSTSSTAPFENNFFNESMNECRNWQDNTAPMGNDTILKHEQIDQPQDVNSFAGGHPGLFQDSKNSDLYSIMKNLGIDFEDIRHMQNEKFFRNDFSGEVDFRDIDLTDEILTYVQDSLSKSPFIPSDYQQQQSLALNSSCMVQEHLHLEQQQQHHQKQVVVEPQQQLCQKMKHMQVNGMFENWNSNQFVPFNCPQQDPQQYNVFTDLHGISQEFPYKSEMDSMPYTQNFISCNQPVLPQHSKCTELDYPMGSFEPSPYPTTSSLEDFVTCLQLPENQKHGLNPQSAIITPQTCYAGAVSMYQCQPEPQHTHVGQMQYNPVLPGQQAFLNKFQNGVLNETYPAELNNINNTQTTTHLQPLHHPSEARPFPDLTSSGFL

Assay [3] is described as follows: qHTS assay to identify small molecule that activate the aryl hydrocarbon receptor (AhR) signaling pathway - cell viability counter screen (AID 743086). Further: nearly all actives have a fitted effect of over 45% in size. Further: potency means the concentration at half of the fitted maximal effect. Put shortly:
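HepG2-AhR-luc (HG2L7.5c1) cells, 4000/well, were preincubated 5 h at 37C, exposed to compound in qHTS format for 24 hr at 37C, then given CellTiter-Fluor for 30 min; viability was read as fluorescence in the reporter wells.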

Assay [4] deals with Peroxisome proliferator-activated receptor gamma (Homo sapiens) (UniProt P37231). In words: qHTS assay to identify small molecule agonists of the peroxisome proliferator-activated receptor gamma (PPARg) signaling pathway (AID 743094; active means well fitted activation curve with a large enough effect in the signal ratio in the repeat runs, not every such curve was filed as active; the % refers to the signal ratio). An outline of the steps: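 GeneBLAzer PPARg UAS-bla HEK293H cells were plated, rested 5 h, then exposed to compounds for 17 h at 37C. Beta-lactamase activity was read by LiveBLAzer B/G FRET substrate fluorescence after 1 h at room temperature.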
Sequence of Peroxisome proliferator-activated receptor gamma (Homo sapiens) (P37231 whole entry, looked up): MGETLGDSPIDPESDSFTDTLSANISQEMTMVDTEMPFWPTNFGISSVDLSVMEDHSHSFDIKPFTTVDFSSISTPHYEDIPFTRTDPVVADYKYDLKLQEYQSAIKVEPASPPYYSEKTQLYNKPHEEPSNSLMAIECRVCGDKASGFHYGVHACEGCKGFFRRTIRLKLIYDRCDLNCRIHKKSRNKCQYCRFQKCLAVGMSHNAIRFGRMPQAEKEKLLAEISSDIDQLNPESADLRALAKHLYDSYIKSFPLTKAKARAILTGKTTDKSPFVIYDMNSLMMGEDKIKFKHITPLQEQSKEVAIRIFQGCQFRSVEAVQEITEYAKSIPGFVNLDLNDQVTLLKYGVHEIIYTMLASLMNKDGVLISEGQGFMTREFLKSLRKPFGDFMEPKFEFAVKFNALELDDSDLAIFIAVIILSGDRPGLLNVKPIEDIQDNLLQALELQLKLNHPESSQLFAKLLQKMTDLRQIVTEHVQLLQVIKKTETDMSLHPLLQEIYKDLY

A short description of assay [5]: qHTS assay to identify small molecule antagonists of the peroxisome proliferator-activated receptor gamma (PPARg) signaling pathway - cell viability counter screen (AID 743194). Further: nearly all actives have a fitted effect of over 55% in size. Further: potency means the concentration at half of the fitted maximal effect. An outline of the steps:
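PPARg-UAS-bla HEK293H cells were plated, rested 5 h at 37 C, then treated with compounds plus rosiglitazone (50 nM final) for 17 h at 37 C; viability was then read by CellTiter-Glo luminescence after 30 min at room temperature.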
(In general: In qHTS, concentration-response curves come from the screen itself.)

A short description of assay [6]: qHTS assay for small molecule agonists of the antioxidant response element (ARE) signaling pathway (AID 743202; active means well fitted activation curve with a large enough effect in the signal ratio in the repeat runs, not every such curve was filed as active; the % refers to the signal ratio; further: potency means the concentration at half of the fitted maximal effect). Put shortly: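 Read-out: LiveBLAzer B/G FRET substrate fluorescence after 2 h at room temperature, following 16 h compound treatment at 37 C of HepG2 cells carrying an ARE-driven beta-lactamase reporter.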
Assay [7] is described as follows: qHTS assay for small molecule agonists of the antioxidant response element (ARE) signaling pathway - cell viability counter screen (AID 743203; calls by dose curve; further: nearly all actives have a fitted effect of over 55% in size; further: potency means the concentration at half of the fitted maximal effect). An outline of the steps:
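ARE-bla HepG2 cells were plated, rested 5 h at 37C/5% CO2, then exposed to compounds in DMSO for 16 h. Viability was read as CellTiter-Glo luminescence after 30 min at room temperature, in the same wells as the ARE screen.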

Assay [8] deals with Peroxisome proliferator-activated receptor gamma (Homo sapiens) (UniProt P37231). The experiment in a line: qHTS assay to identify small molecule antagonists of the peroxisome proliferator-activated receptor gamma (PPARg) signaling pathway (AID 743191; calls by dose curve; further: series mostly up to about 63 µM; nearly all actives have a fitted effect of over 30% in size). An outline of the steps: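 GeneBLAzer PPARg UAS-bla HEK293H cells carrying a UAS-driven beta-lactamase reporter were plated at 3000 cells/well, preincubated 5 h at 37C, then given compound for 17 h at 37C; LiveBLAzer B/G FRET substrate was read after 1 h at room temperature.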

Assay [9] can be described thus: qHTS assay for small molecule activators of the heat shock response signaling pathway - cell viability counter screen (AID 743209). Further: nearly all actives have a fitted effect of over 50% in size. Further: potency means the concentration at half of the fitted maximal effect. An outline of the steps:
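HSE-bla HeLa cells plated overnight, then exposed to Tox21 compounds (23 nL in DMSO) for 5 h at 37 C. After the bla reporter read, CellTiter-Glo was added in the same wells and luminescence read after 30 min at room temperature.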

Assay [10] can be described thus: qHTS assay for small molecule activators of the heat shock response signaling pathway (AID 743210; active means well fitted activation curve with a large enough effect in the signal ratio in the repeat runs, with a control signal flat, not every such curve was filed as active; the % refers to the signal ratio; further: series mostly up to about 63 µM). An outline of the steps: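 HSE-bla HeLa cells (beta-lactamase reporter under heat shock response elements) were exposed to compounds for 5 h at 37 C, then loaded with LiveBLAzer B/G FRET substrate for 2.5 h at room temperature before fluorescence reading.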

For the molecule `C=CC(N)CCC(=O)O` (stereo not given), the Potency result in assay [1], in assay [2], in assay [3] and in assay [4] was “inactive” each time.

Take `Cc1cn([C@H]2C[C@H](O)[C@@H](CO)O2)c(=O)[nH]c1=O`: the Potency entry in assay [1], in assay [2], in [3] and in assay [4] was “inactive” each time.

With `NCC[C@H](O)C(=O)N[C@@H]1C[C@H](N)[C@@H](O[C@H]2O[C@H](CN)CC[C@H]2N)[C@H](O)[C@H]1O[C@H]1O[C@H](CO)[C@@H](O)[C@H](N)[C@H]1O`, the Potency result in assay [1], in assay [2], in assay [3] and in assay [4] was “inactive” in each case.

Consider `CC/C=C\C/C=C\C/C=C\C/C=C\C/C=C\C/C=C\CCC(=O)O`, for which the Potency entry in assay [1], in [2], in [3] and in [4] was “inactive” throughout.

On to `c1ccc2cc3c4ccccc4c4ccccc4c3cc2c1`, for which the Potency entry in assay [1], in assay [3], in assay [5] and in assay [7] was “inactive” throughout. The Potency in assay [2] was 0.0973 µM (active); in assay [6] it was 1.94 µM (active).

For `COc1ccc(/C=N/NC(=O)c2ccncc2)c(C(=O)O)c1OC`, the Potency result in assay [1], in assay [3] and in assay [4] was “inactive” throughout. For the same molecule, the Potency in assay [2] is 11.9 µM (active).

As for `NC(=O)[C@H]1O[C@@H](O)[C@H](O)[C@@H](O)[C@@H]1O`, the Potency entry in assay [1], in assay [2], in [3] and in [4] was “inactive” throughout.

`O=C1OC(=O)c2cc(-c3ccc4c(c3)C(=O)OC4=O)ccc21`: the Potency entry in assay [1], in [2], in assay [3], in assay [4], in assay [8] and in assay [5] was “inactive” each time. Moreover, the Potency entry in [7] was “inactive”.

In the case of `CCCCCCCCCCCCCCCCC(C(=O)O)C(O)(CC(=O)O)C(=O)O` (stereo not given), the Potency entry in assay [1], in assay [2], in assay [3] and in [4] was “inactive” each time. In addition, the Potency in [7] is 21.1 µM (active); in assay [9], 29.8 µM (active).

Take `CO/N=C(\C(=O)N[C@@H]1C(=O)N2C(C(=O)O)=C(C[N+]3(C)CCCC3)CS[C@H]12)c1csc(N)n1`: the Potency entry in assay [1], in assay [2], in assay [3] and in assay [4] was “inactive” each time.

As to `CC(C)c1ccc2sc3ccccc3c(=O)c2c1`, the Potency entry in [1], in assay [3], in [5] and in [7] was “inactive” each time. In addition, the Potency is 30.6 µM (active) in assay [2] and 9.69 µM (active) in assay [6].

For the molecule `Cc1cc(-c2ccc(N=Nc3ccc4c(S(=O)(=O)O)cc(S(=O)(=O)O)c(N)c4c3O)c(C)c2)ccc1N=Nc1ccc2c(S(=O)(=O)O)cc(S(=O)(=O)O)c(N)c2c1O`, the Potency in assay [1] was 23.7 µM (active); in assay [3], “inactive and 29.8 µM (active)”. Besides, the Potency entry in [2] and in [4] was “inactive” throughout.

Take `SC1CCCCC1`: the Potency entry in [1], in [2], in assay [3], in [4], in assay [5] and in assay [7] was “inactive” throughout. Moreover, the Potency result in assay [9] was “inactive”. In [10], the call was inactive.

Consider `NC(=O)C1c2ccccc2CCc2ccccc21`, for which the Potency entry in assay [1], in assay [2], in assay [3] and in [4] was “inactive” each time.

As for `CCCCCCCCCCCCCC(=O)OCC(COP(=O)([O-])OCC[N+](C)(C)C)OC(=O)CCCCCCCCCCCCC` (stereo not given), the Potency entry in assay [1], in assay [2], in assay [3] and in assay [4] was “inactive” in each case.

For `CN(C)CCOc1ccc(/C(=C(/CCCl)c2ccccc2)c2ccccc2)cc1`, the Potency in assay [1] was 45.5 µM (active); in assay [3], “inactive and 40.5 µM (active)”; in [5], 25.8 µM (active); in assay [7] it was 16.1 µM (active); in assay [9], 28.9 µM (active). The Potency entry in [2] and in assay [4] was “inactive” each time.

With `O=C(N[C@H](CO)[C@H](O)c1ccc([N+](=O)[O-])cc1)C(Cl)Cl`, the Potency result in assay [1], in assay [2], in [3], in assay [4], in assay [7] and in [9] was “inactive” throughout.

With `NC(N)=NCC1COC2(CCCCC2)O1` (stereo not given), the Potency result in assay [1], in [2], in assay [3] and in assay [4] was “inactive” in each case.

For the molecule `COc1c(O)cc2c(c1O)[C@@H]1O[C@H](CO)[C@@H](O)[C@H](O)[C@H]1OC2=O`, the Potency entry in [1], in assay [2], in [3] and in [4] was “inactive” each time.

On to `CNC(=O)OCc1cccc(COC(=O)NC)n1`, for which the Potency result in assay [1], in assay [2], in assay [3] and in assay [4] was “inactive” in each case.

For the molecule `CN(C/C=C/c1ccccc1)Cc1cccc2ccccc12`, the Potency entry in assay [1], in assay [2], in [3], in [4], in [5] and in assay [6] was “inactive” in each case. The Potency result in [7] and in assay [9] was “inactive” throughout. Besides, the outcome in [10] was inactive.

With `CN(C[C@@H](CC[N+]12CCC(C3CCCCC3)(CC1)CC2)c1ccc(Cl)c(Cl)c1)C(=O)c1cc(C(F)(F)F)cc(C(F)(F)F)c1`, the Potency is 61.1 µM (active) in [1]; 54.5 µM (active) in assay [3]; 54.9 µM (active) in assay [5]; 30.6 µM (active) in [7]; 24.5 µM (active) in [9]. In addition, the Potency entry in assay [2] is “inactive”.

Turning to `C[C@@H]1O[C@@H](OC[C@H]2O[C@@H](Oc3c(-c4ccc(OCCO)c(OCCO)c4)oc4cc(OCCO)cc(O)c4c3=O)[C@H](O)[C@@H](O)[C@@H]2O)[C@H](O)[C@H](O)[C@H]1O`, the Potency result in assay [1], in assay [2] and in [4] was “inactive” throughout.

With `O=C(O)C[C@H](O)C[C@H](O)/C=C/c1c(C2CC2)nc2ccccc2c1-c1ccc(F)cc1`, the Potency entry in assay [1], in assay [2] and in assay [4] was “inactive” throughout.

For `C(=C\c1ccncc1)/c1ccccc1`, the Potency result in assay [1] and in assay [4] was “inactive” each time. The Potency in [2] was 23.7 µM (active) and 13.3 µM (active).

As for `CCN1\C(=C/C=C/C=C/c2sc3ccccc3[n+]2CC)Sc2ccccc21`, the Potency in [1] was 11.9 µM (active). Also, the Potency result in assay [2] and in assay [4] was “inactive” throughout.
